Data: PubChem BioAssay
Unmarked numbers belong to inactive results. For some assays here: Measured potencies and affinities stand elsewhere. Calls of active or inactive are those of the source. Unless noted, no rule for the calls is given here.

Legend:
[1] = antimalarial activity against Dd2 strain (AID 2302;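 active = growth inhibition above 50% at the single 2 µM test dose, taken to imply half-maximal potency below 2 µM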;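 also: 0% = DMSO untreated growth and 100% = chloroquine plus artemisinin killed control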); conditions: P. falciparum Dd2 in RBCs, LDH growth readout, 72 h; at 2 µM; hits give high values
[2] = HepG2 cytotoxicity, primary screen, cytotoxicity control for P. falciparum antimalarial project, cell-based, ATP luminescence (AID 2303;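 active = inhibition above 50%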;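 also: 0% = DMSO wells and 100% = digitonin-killed cells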); conditions: HepG2 viability, 24-48 h, at 10 µM, hits give high values
[3] = molecular target: L-lactate dehydrogenase (Plasmodium falciparum (isolate CDC / Honduras)) (UniProt Q27743); test: PfLDH activity inhibition – cell lysate, 3D7 strain, counter-screen for P. falciparum growth inhibition project (AID 2304);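 also: 0% = vehicle and 100% = reference inhibitor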; conditions: P. falciparum 3D7 crude extract, LDH APAD/NBT absorbance; at 2 µM; hits give high values
Chain of L-lactate dehydrogenase (Plasmodium falciparum (isolate CDC / Honduras)) (Q27743 whole entry, looked up): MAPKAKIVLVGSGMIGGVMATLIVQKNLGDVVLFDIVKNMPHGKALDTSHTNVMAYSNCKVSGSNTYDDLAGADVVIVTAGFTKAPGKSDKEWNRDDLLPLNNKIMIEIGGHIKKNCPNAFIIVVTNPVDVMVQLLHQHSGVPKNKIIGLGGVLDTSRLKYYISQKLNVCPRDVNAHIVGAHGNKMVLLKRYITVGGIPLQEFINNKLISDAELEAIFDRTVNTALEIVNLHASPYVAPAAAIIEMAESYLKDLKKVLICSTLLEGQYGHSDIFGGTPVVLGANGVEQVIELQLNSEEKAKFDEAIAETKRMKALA

[4] = inhibition of 3D7 malaria parasite growth – strain 3D7 (AID 2306);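 also: 0% = DMSO wells and 100% = chloroquine plus artemisinin control wells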; conditions: P. falciparum 3D7 erythrocytic growth, LDH absorbance, 72 h; at 2 µM; hits give high values
[5] = molecular target: Calcium-dependent protein kinase 1 (Plasmodium falciparum (isolate 3D7)) (UniProt P62344); test: PfCDPK1 kinase inhibitors, biochemical, TCAMS library (AID 1159585; cut-off not given, nearly all actives have IC50 up to about 0.98 µM;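 also: inhibitors leave more ATP so luminescence rises with inhibition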); conditions: recombinant PfCDPK1, Kinase-Glo ATP depletion luminescence
Chain of Calcium-dependent protein kinase 1 (Plasmodium falciparum (isolate 3D7)) (P62344 whole entry, looked up): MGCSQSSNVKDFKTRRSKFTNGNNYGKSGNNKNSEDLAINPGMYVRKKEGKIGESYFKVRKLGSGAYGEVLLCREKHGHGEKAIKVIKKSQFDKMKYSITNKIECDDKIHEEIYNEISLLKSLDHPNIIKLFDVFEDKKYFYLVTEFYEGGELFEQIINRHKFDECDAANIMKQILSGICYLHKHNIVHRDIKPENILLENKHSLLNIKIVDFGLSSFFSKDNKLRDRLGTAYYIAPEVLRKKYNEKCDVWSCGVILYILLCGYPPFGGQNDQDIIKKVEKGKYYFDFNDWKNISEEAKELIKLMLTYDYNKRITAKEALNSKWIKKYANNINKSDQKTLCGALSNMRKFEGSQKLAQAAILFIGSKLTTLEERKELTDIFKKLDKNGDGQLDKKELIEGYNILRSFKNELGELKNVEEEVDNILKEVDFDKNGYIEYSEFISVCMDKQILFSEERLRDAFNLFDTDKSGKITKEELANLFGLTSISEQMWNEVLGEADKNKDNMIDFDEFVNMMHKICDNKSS

[6] = molecular target: Plasmodium falciparum protein kinase 6 (PK6, PF3D7_1337100) (UniProt Q8IDW1); test: PfPK6 kinase inhibitors, biochemical, TCAMS library (AID 1159586); conditions: recombinant PfPK6, Kinase-Glo ATP depletion luminescence
Chain of Plasmodium falciparum protein kinase 6 (PK6, PF3D7_1337100) (Q8IDW1 1-305): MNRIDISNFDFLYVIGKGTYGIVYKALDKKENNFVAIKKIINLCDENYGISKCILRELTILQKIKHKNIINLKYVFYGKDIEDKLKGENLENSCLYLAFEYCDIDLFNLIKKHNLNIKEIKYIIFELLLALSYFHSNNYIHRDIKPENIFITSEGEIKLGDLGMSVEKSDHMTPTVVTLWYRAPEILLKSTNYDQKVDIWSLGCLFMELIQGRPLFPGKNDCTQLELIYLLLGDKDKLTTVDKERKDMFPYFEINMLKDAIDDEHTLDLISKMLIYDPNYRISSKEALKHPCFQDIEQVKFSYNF

[7] = molecular target: Protein kinase 7 (PK7), Plasmodium falciparum 3D7 (PF3D7_0213400) (UniProt Q7YTF7); test: inhibition of Plasmodium PK7 catalytic activity – biochemical, TCAMS antimalarial set, Kinase-Glo luminescence (AID 1159587); conditions: recombinant PfPK7, Kinase-Glo ATP depletion luminescence
Chain of Protein kinase 7 (PK7), Plasmodium falciparum 3D7 (PF3D7_0213400) (Q7YTF7 1-343): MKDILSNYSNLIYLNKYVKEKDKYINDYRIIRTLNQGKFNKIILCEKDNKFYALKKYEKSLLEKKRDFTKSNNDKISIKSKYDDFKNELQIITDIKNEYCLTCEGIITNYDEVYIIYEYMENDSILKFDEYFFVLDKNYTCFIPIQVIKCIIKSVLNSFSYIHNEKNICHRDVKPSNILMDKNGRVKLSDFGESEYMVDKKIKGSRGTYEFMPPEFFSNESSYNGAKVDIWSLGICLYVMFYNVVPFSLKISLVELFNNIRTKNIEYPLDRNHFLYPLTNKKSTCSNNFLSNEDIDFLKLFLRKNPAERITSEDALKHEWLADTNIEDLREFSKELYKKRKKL

[8] = molecular target: Calcium-dependent protein kinase 4 (Plasmodium falciparum (isolate 3D7)) (UniProt Q8IBS5); test: PfCDPK4 kinase inhibitors, biochemical, TCAMS library (AID 1159588; cut-off not given, nearly all actives have IC50 up to about 0.91 µM); conditions: recombinant PfCDPK4, Kinase-Glo ATP depletion luminescence
Chain of Calcium-dependent protein kinase 4 (Plasmodium falciparum (isolate 3D7)) (Q8IBS5 whole entry, looked up): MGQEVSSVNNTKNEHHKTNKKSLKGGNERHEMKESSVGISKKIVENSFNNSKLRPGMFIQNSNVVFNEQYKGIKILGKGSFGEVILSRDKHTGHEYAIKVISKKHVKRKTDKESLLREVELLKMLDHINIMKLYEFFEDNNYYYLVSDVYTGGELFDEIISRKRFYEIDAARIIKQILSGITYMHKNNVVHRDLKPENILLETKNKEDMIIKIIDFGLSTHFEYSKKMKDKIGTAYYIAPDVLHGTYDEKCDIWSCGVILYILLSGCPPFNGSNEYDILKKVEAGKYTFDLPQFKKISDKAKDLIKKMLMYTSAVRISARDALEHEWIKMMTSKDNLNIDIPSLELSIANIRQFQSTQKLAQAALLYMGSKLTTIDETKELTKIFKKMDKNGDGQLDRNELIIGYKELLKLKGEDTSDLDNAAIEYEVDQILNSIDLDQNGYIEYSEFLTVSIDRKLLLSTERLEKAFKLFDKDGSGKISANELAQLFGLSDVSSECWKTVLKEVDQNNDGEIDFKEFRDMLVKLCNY

Row | SMILES | growth inhibition [1] | inhibition [2] | inhibition [3] | growth inhibition [4] | outcome [5] | outcome [6] | outcome [7] | outcome [8]
1 | CC(C)C1=C[C@H]2C[C@]3(C4OCCO4)[C@@H]4CC[C@@H](C)[C@H]4C[C@@]2(C(=O)OCC2COCO2)[C@]13C(=O)OC(c1ccccc1)c1ccccc1 (stereo not given in full) | 96% (active) | 2% | 4% | 92% (active) | inactive | inactive | inactive | inactive
2 | CN(C1CCC(NC(=O)/C=C/c2ccccc2)CC1)C1CC2(CCN(C(=O)OC(C)(C)C)CC2)c2ccccc21 (stereo not given) | 95% (active) | 16% | 5% | 95% (active) | inactive | inactive | inactive | inactive
3 | O=C(Nc1ccc(Cl)cc1Cl)N[C@H]1CCN(CCCCCNC(=O)[C@@H]2C[C@H]2c2ccc(Cl)c(Cl)c2)C1 | 0% | 37% | 2% | 94% (active) | inactive | inactive | inactive | inactive
4 | CC(C)(C)CCN1CCC(NC(=O)c2ccc(-c3cccc(C(F)(F)F)c3)s2)CC1 | 88% (active) | 95% (active) | -2% | 93% (active) | inactive | inactive | inactive | inactive
5 | CC(C)(C)c1nn(-c2ccc(Cl)cc2)c2[nH]c(=O)c(CNC3CCCC3)cc12 | 99% (active) | -2% | 1% | 99% (active) | inactive | inactive | inactive | inactive
6 | COc1cc(Nc2nccc(N3CCC(NS(=O)(=O)c4ccc(NC(C)=O)cc4)CC3)n2)cc(OC)c1OC | 42% | -5% | -3% | 91% (active) | inactive | inactive | inactive | inactive
7 | O=C(Nc1ccc(-c2ccccc2)cc1)Nc1ccc2c(c1)CCNCC2 | 48% | 41% | -2% | 97% (active) | inactive | inactive | inactive | inactive
8 | CCN(CC)CCN(Cc1ccc(-c2ccc(C(F)(F)F)cc2)cc1)C(=O)Cn1c(CCc2ccc(F)c(F)c2)nc(=O)c2ccccc21 | 62% (active) | 31% | 3% | 99% (active) | inactive | inactive | inactive | inactive
9 | O=C(NC1CCCCN(Cc2ccccc2O)C1)c1ccc(Cl)c(Cl)c1 (stereo not given) | 96% (active) | -7% | -1% | 96% (active) | inactive | inactive | inactive | inactive
10 | CCOc1ccc(-c2nonc2NC(=O)c2ccccc2)cc1OCC | 100% (active) | 6% | 4% | 99% (active) | inactive | inactive | inactive | inactive
11 | Cn1cncc1C(=O)Nc1cccc(-c2ccc(-c3nc4ccc(F)cc4[nH]3)cc2)c1 | 31% | -1% | -2% | 101% (active) | inactive | inactive | inactive | inactive
12 | CC(=O)N(C)c1cccc(C(=O)Nc2cccc(-c3cccc(-c4nc5ccc(C(F)(F)F)cc5[nH]4)c3)c2)c1 | 41% | 49% | -5% | 97% (active) | inactive | inactive | inactive | inactive
13 | CCOC(=O)C1CCN(CCOc2cc(NC(=O)/C=C/c3ccccc3Cl)ccc2Br)CC1 | 29% | 6% | -2% | 87% (active) | inactive | inactive | inactive | inactive
14 | CCCCNc1nc(NCCCC)c2c(C)c(Cc3ccccc3)c(NCCCC)nc2n1 | 84% (active) | 69% (active) | -10% | 95% (active) | inactive | inactive | inactive | inactive
15 | O=C(NCCCCN1CCC(c2cccc3ccccc23)CC1)c1ccc(-c2ccc(C(F)(F)F)cn2)cc1 | 36% | 31% | 0% | 91% (active) | inactive | inactive | inactive | inactive
16 | CN1CCC(NCc2cccc(-c3ccc(S(=O)(=O)NCCc4ccccn4)cc3)c2)CC1 | 1% | 10% | -1% | 95% (active) | inactive | inactive | inactive | inactive
17 | CNC(=O)c1cnc(Nc2ccc(N3CCN(C)CC3)cc2)nc1Nc1cccc(OC)c1 | 101% (active) | 19% | 5% | 100% (active) | inactive | inactive | inactive | inactive
18 | CN(C)CCC1CCCc2ccc(NC(=O)Nc3ccc(-c4ccncc4)c4ccccc34)cc21 (stereo not given) | 27% | 34% | 6% | 89% (active) | inactive | inactive | inactive | inactive
19 | CN1CCC(N2CCN(Cc3cccc(-c4ccc(-c5nc6ccc(C(F)(F)F)cc6[nH]5)cc4)c3)CC2)CC1 | 91% (active) | 100% (active) | 4% | 101% (active) | inactive | inactive | inactive | inactive
20 | NCC1CCCN1Cc1cccc(-c2ccc(-c3nc4ccc(C(F)(F)F)cc4[nH]3)s2)c1 (stereo not given) | 96% (active) | 17% | -3% | 102% (active) | inactive | inactive | inactive | inactive

Row | SMILES | growth inhibition [1] | inhibition [2] | inhibition [3] | growth inhibition [4] | outcome [5] | outcome [6] | outcome [7] | outcome [8]
21 | COc1ccccc1-n1ccnc1SCC(=O)Nc1cccc(C(F)(F)F)c1 | 96% (active) | 1% | -2% | 95% (active) | inactive | inactive | inactive | inactive
22 | Cc1ccccc1Nc1nc(NCCCO)c2ccccc2n1 | 50% (active) | -1% | -5% | 83% (active) | inactive | inactive | inactive | inactive
23 | Cc1nc(Nc2ccc(C)c(Cl)c2)c2c(C)noc2n1 | 72% (active) | 0% | 0% | 94% (active) | inactive | inactive | inactive | inactive
24 | O=C(NCc1cccc(F)c1)Nc1ccc(-c2cccc(-c3nc4ccccc4[nH]3)c2)cc1 | 2% | 14% | 0% | 86% (active) | inactive | inactive | inactive | inactive
25 | COc1ccccc1C1CCN(C2CCC(NC(=O)c3cc4cc(C(C)C)ccc4[nH]3)CC2)CC1 (stereo not given) | 98% (active) | 100% (active) | -4% | 101% (active) | inactive | inactive | inactive | inactive
26 | NCCCNc1nc(Nc2ccc(C(F)(F)F)cc2F)c2c(=O)[nH]ccc2n1 | 15% | 23% | -1% | 95% (active) | inactive | inactive | inactive | inactive
27 | c1ccc(Oc2ccc(Nc3ccnc4ccc(-c5ccco5)cc34)cc2)cc1 | 32% | -4% | -1% | 87% (active) | inactive | inactive | inactive | inactive
28 | COc1cc2nc(N3CCC(CNC(=O)c4ccc(-c5ccc(C(=O)N(C)C)cc5OCCO)cc4)CC3)nc(N)c2cc1OC | 8% | -7% | -1% | 100% (active) | inactive | inactive | inactive | inactive
29 | COC(=O)c1ccc(NC(=O)Nc2cccc(CCNCc3ccccc3)c2)cc1 | 10% | 2% | 6% | 96% (active) | inactive | inactive | inactive | inactive
30 | Cc1cc(-c2ccc3c(c2)CC[C@@H](N[C@@H](C)c2ccccc2)C3)cnc1N | 7% | 3% | -2% | 98% (active) | inactive | inactive | inactive | inactive
31 | CCc1cc(NCc2ccncc2)nc(Nc2ccc(F)cc2)n1 | 17% | 8% | 0% | 92% (active) | inactive | inactive | inactive | inactive
32 | O=C(NCCc1ccccc1)N(Cc1ccccc1-c1ccc(CNCCc2ccccc2)cc1)C1CCN(Cc2ccccc2)CC1 | 91% (active) | 99% (active) | 5% | 97% (active) | inactive | inactive | inactive | inactive
33 | CC(C)(C)c1cc(Cn2ccnc2)cc(C(C)(C)C)c1O | 3% | 4% | -2% | 85% (active) | inactive | inactive | inactive | inactive
34 | N#CN1CC[C@@H](NS(=O)(=O)Cc2ccc(Cl)c(Cl)c2)C1 | 94% (active) | 13% | -3% | 94% (active) | inactive | inactive | inactive | inactive
35 | O=C(Nc1ccccc1)N(Cc1ccccc1-c1cccc(CNC2CCCC2)c1)C1CCN(Cc2ccccc2)CC1 | 84% (active) | 36% | 3% | 100% (active) | inactive | inactive | inactive | inactive
36 | S=c1nc(-c2ccccc2)n2ccsc2n1 | 0% | 3% | -6% | 95% (active) | inactive | inactive | inactive | inactive
37 | Cc1ccc(NC(=O)c2ccc(CN3CCCN(CC4CCCCC4)CC3)cc2)cc1 | 42% | 41% | -3% | 93% (active) | inactive | inactive | inactive | inactive
38 | CC(C)Cc1cnc2nc(N)nc(N)c2c1 | -2% | 66% (active) | 1% | 98% (active) | inactive | inactive | inactive | inactive
39 | CN(CCCCCNC(=O)/C=C/c1ccc(Cl)c(Cl)c1)CCCCc1c[nH]c2ccccc12 | 15% | 17% | 2% | 90% (active) | inactive | inactive | inactive | inactive
40 | Cc1ccc(CN=C(N)NC(=O)c2nc(Cl)c(NCc3ccc(Cl)cc3)nc2N)c(C)c1 | 100% (active) | 28% | -5% | 101% (active) | inactive | inactive | inactive | inactive
